Sampled rows, rich in hits. Any-hit rate of the full collection: about 7.7%.
Tb PYK inh – T. brucei pyruvate kinase inhibition | TbPYK enzyme, Kinase-Glo Plus ATP luminescence, 45 min | Potency, µM (titrated, usually from 76.8 µM), inactives show at the top dose activity, negative = inhibition, actives largely listed as inhibitors | actives 0.12% (n = 410,000) | AID 624173; also: potency is read from the fitted curve at half-maximal effect; nearly all actives have a fitted effect of over 50% in size
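Enzyme and substrate buffer are dispensed first and compound is pin-transferred. ADP at 130 uM final then starts the reaction, which runs 45 min at room temperature. Detection reagent is added for 10 min before luminescence is imaged.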
RE007 growth inh – less growth of the S. pombe RE007 Vpr strain; S. pombe RE007 Vpr strain, BacTiter-Glo ATP luminescence, 24 h; Potency, µM (doses to about 92.2 µM), without a hit: top-dose activity change, negative = less growth, usual class: inhibitors; actives 0.21% (n = 360,000); AID 651644; active = well fitted falling curve with a large enough effect; inconclusive = small, poorly fitted or top-dose-only effect; inactive = no such curve, though single readings can be large or run the other way; also: potency is read from the fitted curve at half-maximal effect; nearly all actives have a fitted effect of over 50% in size
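Fission yeast strain RE007, carrying one chromosomally integrated HIV-1 vpr copy, was seeded at OD 0.01 in PMG+AL medium with 23 nL pinned compound. After 24 h at 30 °C and 99% humidity, viability was read by BacTiter-Glo luminescence.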
FBPA Giardia inh – inhibitors of Giardia lamblia fructose-1,6-bisphosphate aldolase; A8B2U2; purified Giardia FBPA; Potency, µM (series often up to 59.6 µM), for inactives: top-dose activity, negative = inhibition, most hits filed as inhibitors; actives 0.71% (n = 290,000); AID 2451; also: potency is read from the fitted curve at half-maximal effect; nearly all actives have a fitted effect of over 55% in size
Target sequence (A8B2U2 whole entry, looked up): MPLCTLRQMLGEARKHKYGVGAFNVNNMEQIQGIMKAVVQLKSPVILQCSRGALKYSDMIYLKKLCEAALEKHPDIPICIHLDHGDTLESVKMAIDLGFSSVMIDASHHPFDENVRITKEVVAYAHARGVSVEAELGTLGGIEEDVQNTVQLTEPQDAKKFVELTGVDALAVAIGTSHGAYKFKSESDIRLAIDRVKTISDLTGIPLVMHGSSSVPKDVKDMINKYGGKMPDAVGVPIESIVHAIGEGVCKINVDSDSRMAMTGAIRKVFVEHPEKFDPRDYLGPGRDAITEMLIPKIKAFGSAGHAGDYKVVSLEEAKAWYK
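40 nM FBPA preincubated 10 min at RT with compound (up to 57.5 uM final), then substrate plus GAPDH/TPI/NAD/arsenate coupling and diaphorase/resazurin added. Fluorescence read after 20 min at RT, 525/598 nm.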
HCMV antiviral – inhibitors of human cytomegalovirus | HFF cells, HCMV-luciferase reporter, 72 h; hits give low values | activity change, negative = inhibition, % at 57.5 µM | actives 4.5% (n = 410,000) | AID 1259415; in the data active = activity change below about -60%; inconclusive = no clear call, values can overlap the other calls; inactive = above about -39%
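HFF cells seeded 16 h at 37C, treated with compounds, infected with luciferase-reporter HCMV at MOI 1 PFU/cell; luciferase read at 72 h post infection, normalized to buffer-only and Salinomycin controls.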
Sm TGR inh – blocks Schistosoma mansoni thioredoxin glutathione reductase | purified TGR, DTNB reduction, TNB absorbance 405 nm | Potency, µM (doses to about 114 µM), without a hit: at the top dose activity change, negative = inhibition, most hits filed as inhibitors | actives 3% (n = 360,000); also: potency is read from the fitted curve at half-maximal effect; nearly all actives have a fitted effect of over 60% in size
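Kinetic colorimetric format: TGR-catalysed, NADPH-driven DTNB reduction monitored via TNB absorbance. Enzyme dispensed at 20 nM; compound exposure 15 min at room temperature before reaction start.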
FMDV inh – blocks foot and mouth disease virus. FMDV antiviral cell-based qHTS. Potency, µM (titrated, usually from 57.9 µM), without a hit: at the highest dose activity change, negative = inhibition, usual class: inhibitors. actives 1.2% (n = 410,000); calls by dose curve; tested in HEK293T cells; also: read-out not given here; potency is read from the fitted curve at half-maximal effect; nearly all actives have a fitted effect of over 45% in size
The depositor's hits bear a star; ? = inconclusive; nt = not tested or not shown; + = active, no number; [ ] = dose if it differs, or a comment. Unless noted, calls follow the shape of the dose curve; as a rule, active = well fitted curve in the direction sought with a large enough effect; inconclusive = small, poorly fitted or top-dose-only effect, or another doubt; inactive = no such curve, though single readings can be large; an effect the other way counts as inactive or inconclusive. % is scaled to controls: 0 for no effect and ±100 for the full control effect.

SMILES	Tb PYK inh	RE007 growth inh	FBPA Giardia inh	HCMV antiviral	Sm TGR inh	FMDV inh
CC(C)OCCCNC(=O)c1c(N)n(Cc2cccs2)c2nc3ccccc3nc12	-2%	-18%	?	-74*	0%	-29%
COc1ccccc1C(=O)Nc1c(C(=O)c2ccccc2)oc2ccccc12	-1%	nt	nt	-16	0%	-6%
c1ccc(Oc2c3ccccc3nc3ccccc23)cc1	-1%	-3%	9%	nt	5µM*	-25%
CCCCOc1ccc(C(=O)CCN2CCCCC2)cc1	-16%	?	-5%	-9	0.32µM*	-15%
COC(=O)CCC(=O)NN1C(=O)c2ccccc2C1=O	0%	6%	1%	-68*	34%	-24%
CCC1CN(CC(=O)NCc2n[nH]c3c2CCCCC3)Cc2cc(OC)ccc2O1 (stereo unspecified)	nt	nt	nt	nt	nt	-9%
Cc1c(C(=O)N/N=C/c2ccccc2)[nH]c2ccc(Cl)cc12	-1%	-15%	3%	-70*	-1%	101%
C[C@H]1CCC[C@@H](O)CCC/C=C/c2cc(O)cc(O)c2C(=O)O1	2%	1%	0%	-105*	2%	3.5µM*
Cn1c(=O)[nH]c(=O)c2c1[nH]c(=S)n2Cc1ccc(Cl)cc1	5.6µM*	nt	?	8	-5%	2%
CC1CCN(S(=O)(=O)c2ccc3nc(Nc4cccc(C(F)(F)F)c4)ccc3c2)CC1	-5%	nt	nt	-100*	8%	-25%
COc1cc(-c2noc(-c3ccc(NCC4CCCO4)c([N+](=O)[O-])c3)n2)cc(OC)c1OC (stereo unspecified)	4%	nt	nt	-3	-24%	11µM*
O=C(CN1CCSc2ccccc21)NCc1ccccc1F	2%	nt	nt	58	3%	42%
Oc1ccc(/C=N/Nc2nccnc2Cl)c(O)c1	?	-17%	-4%	-97*	-9%	9%
CN(C)c1ccc(CNC(=O)C2COc3ccccc3C2)cc1 (stereo unspecified)	3%	nt	nt	25	4%	66%
CNc1nc(C(=O)O)nc(N2CCOCC2)n1	-2%	-3%	-25%	-105*	11%	2%
CCCCSc1nc(O)c(C2OC(=O)c3c2ccc(OC)c3OC)c(=O)n1C (stereo unspecified)	-2%	13%	13%	22	-17%	?
Cc1ccc(S(=O)(=O)N(CC(=O)Nc2c(C)cccc2C)c2cccc(Cl)c2)cc1	-8%	nt	nt	?	1%	-15%
Cc1nc(-c2ccc(F)cc2)sc1CCNC(=O)c1cccs1	2%	nt	nt	13	-10%	0%
Cc1cc(C)c(-n2c(SCc3nc4ccccc4s3)n[nH]c2=O)c(C)c1	-5%	4%	-2%	51	28%	35µM*
CN(C)c1ccc(C(=O)n2nnc3ccccc32)cc1	-6%	-12%	0%	229	-17%	nt
CCNc1oc(COc2ccccc2F)nc1C#N	2%	15%	0%	-11	56µM*	73%
CCCCNC(=O)O[C@H]1CC[C@@]23CCCN2C(=O)CCC[C@H]3[C@H]1Cc1ccccc1	nt	nt	nt	-17	nt	nt
Cc1ccc(N2C(=O)C(CC(=O)Nc3ccc(F)cc3)N(Cc3ccc4c(c3)OCO4)C2=O)cc1 (stereo unspecified)	1%	nt	nt	17	3%	-15%
COc1ccc(Cn2cnc3cnc(Nc4ccc(C(=O)N(C)C)cc4)cc32)cc1OC	nt	nt	nt	2	nt	nt
CNc1nc(OC)nc(N2CCOCC2)n1	-8%	3%	0%	21	0%	3%
SMILES	Tb PYK inh	RE007 growth inh	FBPA Giardia inh	HCMV antiviral	Sm TGR inh	FMDV inh
Cc1ccc(C2C=C(c3ccc(Cl)cc3)Nc3nc(NS(=O)(=O)c4ccccc4)nn32)cc1 (stereo unspecified)	3%	nt	nt	24	32µM*	-24%
O=C(NC1C=CS(=O)(=O)C1)c1sc2ccccc2c1Cl (stereo unspecified)	-3%	-12%	0%	-84*	-1%	nt
COc1ccc(CN(C)CCc2ccccn2)cc1OC	-1%	12%	6.3µM*	6	2%	-18%
O=c1cc(-c2ccccc2)n2c(SCc3ccc(F)cc3)nnc2[nH]1	5%	nt	nt	-33	-1%	13%
CCOc1ccc(NC(=O)c2cc(S(=O)(=O)N3CCc4ccccc43)ccc2F)cc1	-5%	nt	nt	?	0%	-19%
CCOc1cccc2sc(N(Cc3cccnc3)C(=O)C3CCCCC3)nc12	5%[15.4 µM]	nt	nt	+	10%	-3%
COc1ccc(C(=O)Nc2ccccc2C(=O)N/N=C/c2ccco2)cc1	?	18µM*	-4%	10	3%	?
CCOC(=O)c1[nH]c2ccccc2c1NC(=O)c1cc(OCC)c(OCC)c(OCC)c1	4%	nt	nt	11	5%	0%
CC1(C)CC2CC(C)(CN2S(=O)(=O)c2cccc(C(=O)OCC(=O)NC(N)=O)c2)C1 (stereo unspecified)	-6%	-9%	nt	-26	16µM*	4%
Nc1c(N(Cc2ccccc2)C(=O)COc2ccc(F)cc2)c(=O)[nH]c(=O)n1Cc1ccccc1	11%	-1%	12%	5	-2%	-4%
COC(=O)c1ccc([C@H]2Nc3ccc(S(=O)(=O)Nc4cccc(C)c4)cc3[C@H]3C=CC[C@H]32)cc1	-5%	nt	nt	10	25µM*	-15%
Cc1ccccc1OCC(=O)Nc1ccccc1C(=O)OCc1cc(=O)n2nc(C3CC3)sc2n1	-1%	nt	nt	31	5%	?
CC(=O)Nc1nnc(-c2ccc3c(c2)CCCC3)o1	1%	-13%	-9%	-26	1%	20%
COC(=O)CC/C(C)=N\Nc1ccc([N+](=O)[O-])cc1[N+](=O)[O-]	2%	4%	1%	-103*	41%	-20%
CCOc1cc(Br)c(C(=O)O)cc1OCC	1%	14%	-7%	-23	26%	19%
Cc1ccc(CN2C(=O)c3ccccc3Sc3ccc(C(=O)NC4CCCCC4)cc32)cc1	-11%	nt	nt	-7	2%	3%
O=C(N/N=C/c1cc(Br)ccc1O)C(=O)Nc1ccccc1OC(F)(F)C(F)F	-10%	-5%	11%	-105*	4%	-28%
O=C(O)c1ccc(-c2ccccc2C(F)(F)F)s1	nt	nt	19%[89.2 µM]	nt	nt	nt
COc1ccc(NC(=O)NC2COc3ccccc3C2)cc1Cl (stereo unspecified)	0%	nt	nt	18	1%	16%
CCOc1ccc(N2C(=O)/C(=C/c3ccc(C)o3)C(=O)NC2=S)cc1	?	-6%	?	2	1.4µM*	40µM*
COc1cccc2c1NC1(C)c3cc4c(cc3-n3nncc3CN1C2=O)OCO4 (stereo unspecified)	nt	nt	nt	-11	nt	nt
